Assay results as given in PubChem BioAssay AID686979 (National Center for Advancing Translational Sciences (NCATS), 2013).
In all, about 420,000 compounds went through this assay and about 50,000 (12%) were called active. Entries that show only a call come without a potency. Another 26% or so got no clear call; they are omitted. Calls follow the shape of the dose curve; as a rule, active = well fitted inhibition curve with a large enough effect; inconclusive = small, poorly fitted or top-dose-only effect; inactive = flat fitted curve, though single readings scatter. Many of the other results were omitted from the sample, so actives are more common in it than they were.
Potency is read from the fitted curve at half-maximal effect.

Assay: qHTS for Inhibitors of human tyrosyl-DNA phosphodiesterase 1 (TDP1): qHTS in cells in presence of CPT; also: nearly all actives have a fitted effect of over 55% in size
Settings: chicken DT40 Tdp1-/-;hTDP1 cells + 20 nM CPT, ATP luminescence, 48 h; series mostly up to 46.2 µM
How it was run: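 Chicken DT40 Tdp1-/- cells complemented with human TDP1, 400 cells/well, exposed to compounds plus 20 nM camptothecin for at least 48 h at 37 C; viability read as ATP content by CellTiter-Glo luminescence.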
For `NC(=O)c1cc2ccccc2o/c1=N/NC(=O)c1cccc(F)c1`, the Potency was “inactive”. For `CC(C)CN(C(=O)c1cccc(S(=O)(=O)N2CCCCC2)c1)C1CCS(=O)(=O)C1` (centres undefined), the Potency was “inactive”. In the case of `CN(C)/C=C(\C#N)C(=O)c1cccnc1Oc1cccc(F)c1`, the Potency is reported as “inactive”. In the case of `O=[N+]([O-])c1cc(S(=O)(=O)NCCc2ccccn2)ccc1Cl`, the Potency is reported as “inactive”. With `O=C(CN1CCN(c2ccccc2)CC1)Nc1ccc(F)cc1` the Potency was “inactive”. For `O=C1CSC(=S)N1c1ccc(Cl)c(Cl)c1`, the Potency was “inactive”. For `O=[N+]([O-])/C=C/c1ccc2c(ccn2Cc2ccccc2)c1`, the Potency was 3.26 µM (active). For `COc1ccc(C2CC(c3ccccc3)Nc3ncnn32)cc1` (centres undefined), the Potency was “inactive”. For `C=CC[C@@H](CC(=O)N[C@H](CO)Cc1ccccc1)C(=O)N[C@@H](COC(=O)[C@@H](CC=C)Cc1ccc(F)cc1)Cc1c[nH]c2ccccc12`, the Potency was 16.4 µM (active). With `COc1ccc(NC(=O)NC(C)c2c(-n3cccc3)sc(C)c2C)cc1OC` (centres undefined) the Potency was 16.4 µM (active). In the case of `Cc1cccc(NC(=O)CSc2nc(-c3ccco3)cc(C(F)(F)F)n2)c1C`, the Potency is reported as 10.3 µM (active). For `Cc1ccccc1-c1nc(NC(C)C)nc2cc(-c3ccccc3)sc12`, the Potency was 16.4 µM (active). With `COc1ccc([N+](=O)[O-])cc1NC(=O)COC(=O)/C=C/c1ccco1` the Potency was “inactive”. In the case of `C=CCN1CCN(C(=O)CCCc2ccccc2)CC1`, the Potency is reported as “inactive”. With `Cc1ccc(S(=O)(=O)Nc2ccc3c(c2)C(=O)N([C@H](C)CO)C[C@@H](C)[C@@H](CN(C)C(=O)Nc2cccc4ccccc24)O3)cc1` the Potency was 20.6 µM (active). In the case of `CCOc1ccc(N(CC(=O)NC2CCCCCC2)S(=O)(=O)c2c(C)[nH]c(=O)[nH]c2=O)cc1`, the Potency is reported as “inactive”. With `CN(CCO)S(=O)(=O)c1ccc2c(c1)C(=O)c1cc(S(=O)(=O)N(C)CCO)ccc1-2` the Potency was “inactive”. With `CN1CCN(S(=O)(=O)c2ccc(NC(=S)NC(=O)C3CC3)cc2)CC1` the Potency was “inactive”. In the case of `O=C(O)C(=Cc1ccc([N+](=O)[O-])cc1)CCc1ccccc1`, the Potency is reported as “inactive”. In the case of `O=C(NCc1ccncc1)c1cccc(NS(=O)(=O)c2ccc(F)c(F)c2)c1`, the Potency is reported as “inactive”. For `COc1ccccc1C(=O)COC(=O)CSCC(=O)Nc1cc(C)on1`, the Potency was “inactive”. For `CCOC(=O)C1=C(NC(=S)NC(=O)c2ccccc2)c2ccccc2CC1(C)C`, the Potency was “inactive”. In the case of `Cc1cc(NC(=O)CC(C)C)cc(-c2nc3ncccc3o2)c1O`, the Potency is reported as “inactive”. With `COc1ccc(CCNC(=O)C2CCCN(S(=O)(=O)c3ccc(OC)cc3)C2)cc1` (centres undefined) the Potency was “inactive”. In the case of `Cc1ccc(NC(=O)c2cccnc2C(=O)Nc2ccc(C)cc2)cc1`, the Potency is reported as “inactive”. For `CCN1CCN(Cc2nc3c(c(=O)n(C)c(=O)n3C)n2CC(=O)c2ccccc2)CC1`, the Potency was “inactive”. In the case of `Cc1c(NC(=O)COC(=O)/C=C/c2cccc(F)c2)c(=O)n(-c2ccccc2)n1C`, the Potency is reported as “inactive”. With `CCNC(=O)C1CCCN(C(=O)c2ccc(OC)cc2OC)CC1` (centres undefined) the Potency was “inactive”. With `CCCCOP(=O)(c1ccc(N(C)C)cc1)C(O)c1cc(OC)ccc1OC` (centres undefined) the Potency was “inactive”. With `CCN(CC(=O)Nc1ccccc1C(F)(F)F)C(=O)C1CCN(C(=O)Nc2ccccc2)CC1` the Potency was “inactive”. For `Cc1cccc(-c2ncc(CN3CCC(CO)(CCCc4ccccc4)CC3)cn2)c1`, the Potency was 23.1 µM (active). With `Cc1cccc(-n2ncc(C(=O)N3CCN(c4ccc(Cl)cc4)CC3)c2C2CCN(C(=O)OC(C)(C)C)CC2)c1` the Potency was 14.6 µM (active). For `COCCCNc1nc2c(-c3cccc(C)c3)nnn2c2ccc(Cl)cc12`, the Potency was 11.6 µM (active). With `COc1cc(C(=O)N2CCC(c3ccncc3)CC2)cc(OC)c1OC` the Potency was “inactive”. With `COc1ccc(/C=N/n2nnnc2N)cc1OC` the Potency was “inactive”. In the case of `Cc1cc(C)nc(NS(=O)(=O)c2ccc(NC(=O)c3cc(=O)c4ccc(C)c(C)c4o3)cc2)n1`, the Potency is reported as “inactive”. In the case of `O=C(O)c1ccccc1C(=O)NC1=NN(c2ccccc2)CC1`, the Potency is reported as “inactive”. With `O=C1c2ccccc2C(=O)N1CCOc1ccc(F)cc1` the Potency was “inactive”. In the case of `CC1CCCCC12NC(=O)N(CC(=O)N1CCN(c3ccccc3)CC1)C2=O` (centres undefined), the Potency is reported as “inactive”. With `Cc1ccc(Cl)cc1N(C)C(=O)C1CCCN(c2ncnc3onc(-c4ccc(F)cc4)c23)C1` (centres undefined) the Potency was 7.31 µM (active). For `COc1cc(C(c2c(NC(=O)c3ccco3)sc(C)c2C)N2CCOCC2)cc(OC)c1OC` (centres undefined), the Potency was 23.1 µM (active). With `COC(C[C@@H](O)C[C@H](O)[C@H](C)OCc1ccccc1)OC` the Potency was “inactive”. With `C/C(=N\NC(=O)CCn1nc(C)cc1C)C(C)(C)C` the Potency was “inactive”. With `Cc1ccc(NC(=O)NC(=O)N(C2CCCCC2)S(=O)(=O)c2ccccc2)cc1` the Potency was “inactive”. For `C/C(=N\NC(=O)c1nc(C)cc(C)n1)c1ccccc1`, the Potency was “inactive”. For `O=C(COc1cccnc1[N+](=O)[O-])Nc1ccc(Cl)cc1F`, the Potency was “inactive”. With `CCc1cc2cc(OC)ccc2nc1SCC(=O)Nc1cc(OC)c(OC)cc1C(=O)O` the Potency was “inactive”. In the case of `COc1ccc(NC(=O)CN(C)C(=O)c2cccc(S(=O)(=O)N3CCN(c4ccccc4)CC3)c2)cc1`, the Potency is reported as 18.4 µM (active). In the case of `CCc1ccc(NC(=O)CN2C(=O)COc3ccc(S(=O)(=O)N4CCCC4)cc32)cc1`, the Potency is reported as “inactive”. For `CCOc1ccc(C2C(C(=O)O)c3ccccc3C(=O)N2CCN2CCOCC2)cc1` (centres undefined), the Potency was “inactive”. In the case of `Cc1ccc(CC(=O)Nc2ccc(OC(F)F)c(Cl)c2)cc1C`, the Potency is reported as “inactive”. For `C[C@H]1CN([C@@H](C)CO)C(=O)CCCn2cc(nn2)CO[C@@H]1CN(C)S(=O)(=O)c1cccc(C#N)c1`, the Potency was “inactive”. With `CN(C(=O)COC(=O)Cc1ccccc1[N+](=O)[O-])C1CCS(=O)(=O)C1` (centres undefined) the Potency was “inactive”. In the case of `Cc1csc(=NC(=O)c2ccccc2)n1CCO`, the Potency is reported as “inactive”. With `COc1ccc(C(O)C(O)(C(=O)OC(C)C)c2ccc(C)cc2)cc1` (centres undefined) the Potency was “inactive”. In the case of `CCC(=O)NCCc1nc2ccccc2n1CC`, the Potency is reported as “inactive”. In the case of `O=C(CN1CCN(c2ccccc2O)CC1)NC(=O)NCc1ccccc1`, the Potency is reported as “inactive”. With `COc1cccc(C(=O)NNS(=O)(=O)c2ccc(F)cc2)c1` the Potency was “inactive”. With `CCCC(=O)C1CCN(Cc2ccccc2)CC1` the Potency was “inactive”. With `CCN(CC)c1ccc(NC(=O)c2ccc(=O)[nH]c2)cc1S(=O)(=O)Nc1ccc(OC)cc1` the Potency was 29.1 µM (active). In the case of `COc1cc(C(=O)Nc2ccc(OCc3cc(=O)n4ccc(C)cc4n3)cc2)cc(OC)c1OC`, the Potency is reported as “inactive”. With `O=C(O)c1ccc(NC(=O)c2ccc(COc3ccc(Cl)cc3)o2)cc1` the Potency was “inactive”. With `O=C(c1ccc(F)c(S(=O)(=O)N2CCOCC2)c1)N(CCc1ccccc1)Cc1ccccc1` the Potency was 14.6 µM (active). In the case of `Cc1ccc2occ(/C=N/NC(=O)c3ccccc3C)c(=O)c2c1`, the Potency is reported as 16.4 µM (active).
